Assay outcomes: PubChem, National Center for Advancing Translational Sciences (NCATS)
A selection: hits, their analogues and other compounds. The true share with any hit is near 19%.
KB-V1 cytotox: KB-V1 MDR subline cytotoxicity; AID 1347076; 400,000 tested, 3.4% active; Potency, µM (titrated, usually from 46.1 µM), hits mostly cytotoxic; KB-V1 MDR cells viability, CellTiter-Glo, 72 h; further: nearly all actives have a fitted effect of over 60% in size
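Drug-selected KB-V1 cells, grown in DMEM lacking phenol red with 10% FBS, receive compound titrations; after three days at 37 degrees C, surviving cell ATP is quantified by CellTiter-Glo luminescence and responses normalized and curve-fitted.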
HT1080 IDH1KD tx: kills HT-1080 cells with IDH1 knockdown; 360,000 tested, 2% active; AID 686971; Potency, µM (top dose mostly 46.1 µM), inactives show top-dose activity, negative = toxicity, usual class: cytotoxic; HT-1080 IDH1 knockdown viability, ATP luminescence, 48 h;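 further: 0% = DMSO wells and -100% = cell-free medium wells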
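IDH1KD HT-1080 cells, 750/well, RPMI + 5% FBS; compound pinned after 2 h settling; 48 h, 37 °C; CellTiter-Glo luminescence; % activity normalised to DMSO and no-cell wells; curves fitted, classed by r2 and efficacy.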
DT40 TDP1 no CPT: qHTS for Inhibitors of human tyrosyl-DNA phosphodiesterase 1 (TDP1): qHTS in cells in absence of CPT; 420,000 tested, 15% active; DT40 Tdp1-/- hTDP1 cells, no CPT, ATP luminescence, 48 h; Potency, µM (highest dose often 46.2 µM), for the others: at the highest dose activity change, negative = growth inhibition, usual class: inhibitors; further: nearly all actives have a fitted effect of over 55% in size
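Seeded 400 DT40-hTDP1 cells/well (vehicle DMSO, no 20 nM CPT); pinned compounds; ≥48 hr at 37 °C; CellTiter-Glo luminescence as viability measure.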
HT1080-NT tox: kills 2HG-producing HT-1080-NT fibrosarcoma cells; 360,000 tested, 1.6% active; HT-1080-NT fibrosarcoma viability, CellTiter-Glo ATP luminescence, 48 h; Potency, µM (titrated, usually from 46.1 µM), for inactives: top-dose activity, negative = less viability, actives largely listed as cytotoxic;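 further: NT is the 2HG producing partner of a matched IDH1 knockdown line; 0% = DMSO-treated cells and -100% = media-only wells without cells; nearly all actives have a fitted effect of over 55% in size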
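HT-1080-NT; 750 cells/well; 5% FBS RPMI; 48 h compound, 37 degrees C; CellTiter-Glo luminescence; curve fitting and curve-class assignment.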
TDP1 cell CPT: DT40-hTDP1 cell growth loss with CPT; chicken DT40 Tdp1-/-;hTDP1 cells + 20 nM CPT, ATP luminescence, 48 h; Potency, µM (top dose mostly 46.2 µM), without a hit: at the top dose activity change, negative = growth inhibition, most hits filed as inhibitors; 420,000 tested, 12% active; AID 686979; further: nearly all actives have a fitted effect of over 55% in size
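Chicken DT40 Tdp1-/- cells stably complemented with human TDP1 were seeded at 400 cells/well in medium containing 20 nM camptothecin, exposed to pin-transferred compounds, and grown at 37 °C for at least 48 hr. Viability was read as ATP luminescence.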
KB-3-1 tox: kills parental KB-3-1 adenocarcinoma cells; KB-3-1 viability, CellTiter-Glo ATP luminescence, 72 h; Potency, µM (series often up to 46.1 µM), actives largely listed as cytotoxic; 400,000 tested, 1.4% active; further: nearly all actives have a fitted effect of over 60% in size
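Viability of parental KB-3-1 cells, measured by CellTiter-Glo luminescence, followed a 72 h incubation at 37 °C with pinned compounds in phenol-red-free DMEM containing 10% FBS.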
Active calls of the source: *; i = inactive; ? = inconclusive; . = no result given; ! = not active in a repeat; [ ] = remark or other dose. The call rests on the fitted dose curve; in most records, active means well fitted curve in the direction sought with a large enough effect; inconclusive means small, poorly fitted or top-dose-only effect, or another doubt; inactive means no such curve, though single readings can be large; an effect the other way counts as inactive or inconclusive. Unless noted, on the % scale 0 is the no-effect control and ±100 the full control effect; potency means the concentration at half of the fitted maximal effect.

SMILES | KB-V1 cytotox | HT1080 IDH1KD tx | DT40 TDP1 no CPT | HT1080-NT tox | TDP1 cell CPT | KB-3-1 tox
COc1cccc(C(=O)C2CCCN(Cc3ccc4nsnc4c3)C2)c1 (stereo not given) | ? | -2% | ? | -14% | ? | i
CC(=O)NCC(N)C(=O)c1ccc(C)cc1 (stereo not given) | . | -2% | 16µM* | -2% | ? | .
CC1CC(Cl)CCC1C(=O)OC(C)(C)C (stereo not given) | . | . | 10% | . | 11% | .
CCOc1cc(C2NCc3ccccc3-n3cccc32)ccc1OC (stereo not given) | i | 1% | -27% | -7% | -17% | i
C[C@@H]1CCCCO[C@H](CN(C)Cc2ccccc2)[C@@H](C)CN([C@H](C)CO)C(=O)c2cc(NC(=O)c3ccccc3)ccc2O1 | i | -5% | 18µM* | -3% | ? | i
O=C1OC2(c3cc(Br)c(O)cc3Oc3c2cc(Br)c(O)[c]3[Hg])c2ccccc21 (stereo not given) | . | . | 3.6µM* | . | 4.5µM* | .
Cc1ccc(-n2nc(C)c3c2NC(=O)CSC3c2ccc3c(c2)OCO3)cc1 (stereo not given) | ? | 2%[9.24 µM] | ? | -1% | -30% | i
COC(=O)c1c(C)n(Cc2ccccc2)c2ccc(O)cc12 | i | -15% | -14% | -22% | -24% | i
O=C(Nc1ccc(Br)cc1C(=O)c1ccccc1Cl)c1ccc(Br)cc1 | i | . | -7% | . | 5% | i
CC1CCC(NC(=O)CNC(=S)N2CC3CC(C2)c2cccc(=O)n2C3)CC1 (stereo not given) | i | 2% | 24% | 16% | 4% | i
CCOc1ccc2nc(N=Nc3c(O)[nH]c(=S)[nH]c3=O)sc2c1 | i | 16% | ? | 8% | -26% | i
COc1ccc(-c2nn(CCC#N)cc2C(=O)NCc2ccccc2)cc1 | i | 3% | 27% | 13% | -19% | i
Oc1ccc2c3c1O[C@H]1c4c(c5ccccc5n4Cc4ccccc4)C[C@@]4(O)C(C2)N(CC2CC2)CC[C@]314 | . | . | 3.7µM* | . | 5.2µM* | .
O=C(NCC(c1cccs1)N1CCOCC1)c1cc([N+](=O)[O-])cc([N+](=O)[O-])c1 (stereo not given) | 23µM* | -4% | ? | 0% | -29% | i
CCCCCCn1c(N)c(C(=O)NCCN2CCOCC2)c2nc3ccccc3nc21 | ? | ? | ? | ? | 21µM* | ?
Cc1ccc(N2CCN(C(=O)c3cn(CC4CCCCC4)nn3)C(C)C2)cc1 (stereo not given) | ? | ? | ? | ? | 18µM* | i
Cc1ccc(OCCOc2cccc(C=C3C(=O)NC(=O)NC3=O)c2)cc1 | i | 13% | 18µM* | 9% | ? | i
COc1ccc(CCNC(=O)c2ccc3c(c2)N(Cc2cccc(Cl)c2)C(=O)CS3)cc1OC | ? | . | 23µM* | . | 21µM* | i
CCC(CC)NCc1c[nH]c2ccccc12 | i | -12% | 3.7µM* | -10% | 4.1µM* | i
COc1ccc(CN2CCN(C(=O)Cn3c(=O)oc4cc(Cl)ccc43)CC2)c(OC)c1OC | i | -21% | ? | -4% | 10µM* | i
COC(=O)C1=Nc2ccccc2/C1=C\c1c(O)n(-c2ccc(Br)cc2)c(=O)[nH]c1=O | i | ? | ? | ? | ? | i
COc1ccccc1C(=O)Nc1ccc2nc(SCC(=O)N3CCCc4ccccc43)sc2c1 | . | . | 2.9µM* | . | 5.2µM* | .
COC(=O)C1=C(c2ccc(S(C)(=O)=O)cc2)C[C@@H]2CC[C@H]1N2C(=O)NCc1ccc(F)cc1 | i | 8% | -14% | 13% | 0% | i
O=C1/C(=C\c2ccccc2)C[C@@]2(O)[C@H]3Cc4ccc(O)c5c4[C@@]2(CCN3CC2CC2)[C@H]1O5 | . | . | 2.1µM* | . | 2.1µM* | .
COc1ccc(N2C(=O)C(=O)N(c3ccc(OC)cc3)P2(=O)N(CCCl)CCCl)cc1 | i | 10% | -15% | 9% | -24% | i
SMILES | KB-V1 cytotox | HT1080 IDH1KD tx | DT40 TDP1 no CPT | HT1080-NT tox | TDP1 cell CPT | KB-3-1 tox
COc1ccc(CNC(=O)C2CCN(c3nc(OC)nc(OC)n3)CC2)cc1 | i | 0% | 16µM* | 3% | ? | i
O=C(CNC(=O)c1ccccc1)Nc1ccc(Br)cc1C(=O)c1ccccc1 | i | -29% | ? | -25% | 2% | i
Cc1ccc2c(c1)CC1(CN2C)C(=O)NC(=O)N(c2cc(C)ccc2C)C1=O (stereo not given) | i | 0% | -16% | 4% | -15% | i
CC(=O)OC(C)(C)/C=C/C(=O)C(C)(O)C1[C@H](O)C[C@@]2(C)C3CC=C4C(CC[C@@H](O)C4(C)C)[C@]3(CO)C(=O)C[C@]12C (stereo not given in full) | 3.7µM* | 0.033µM* | 0.01µM* | 0.1µM* | 0.018µM* | ?
Cn1cccc1/C=C1\C(=O)NC(=O)N(Cc2ccccc2Cl)C1=O | i | -11% | 4.6µM* | -29% | 5.8µM* | ?
COC1=C(C)C(=O)C2=C(C1=O)C(CO)N1C(C#N)C3CC4C(C1C2N1CCOC41)N3C (stereo not given) | 0.58µM* | 0.65µM* | 0.15µM* | -17% | 0.052µM* | ?
CN1C2CCC1CC(OC(=O)c1ccc([N+](=O)[O-])cc1)C2 (stereo not given) | i | -5% | -12% | 2% | -11% | i
Cc1ccc(-n2c(/C=C\c3ccc(F)cc3)nc3ccccc3c2=O)cc1Cl | i | . | 16µM* | . | 15µM* | i
COc1ccc(/C=C2/C(=O)N(Cc3ccco3)C(=O)N(C(C)C)C2=O)cc1 | i | 4% | -6% | -3% | -2% | i
FC(F)(F)c1ccccc1CNCCc1c[nH]c2ccccc12 | i | -13% | 15µM* | -23% | ? | i
C[C@@H]1CN([C@H](C)CO)C(=O)CCCn2nncc2CO[C@H]1CN(C)C(=O)Oc1cccc2ccccc12 | i | 6% | -26% | 13% | -21% | i
CNCCCN1c2ccccc2CCc2ccccc21 | ? | ? | 26µM* | ? | ? | i
